The panel holds about 83,000 compounds, 20% with a hit somewhere; the sample as a whole holds those more often.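 Single-dose data. Exposure time 48 hours. Values below 10 considered active.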 Unmarked numbers belong to inactive results. Activity calls are given as the source filed them.
Columns and labels:
Experiment in all cases: NCI-60 one-dose screen, 48 h (100 = growth as untreated, 0 = no growth, -100 = all killed)
Details in all cases: 10 µM unless noted
T-47D breast = tested on: T-47D breast
BT-549 breast = tested on: BT-549 breast
SW-620 colon = tested on: SW-620 colon
MCF7 breast = tested on: MCF7 breast
HCT-116 colon = tested on: HCT-116 colon
HCC-2998 colon = tested on: HCC-2998 colon
KM12 colon = tested on: KM12 colon
MDA-MB-435 melanoma = tested on: MDA-MB-435 melanoma

Row | Structure (SMILES) | growth (T-47D breast) [%] | growth (BT-549 breast) [%] | growth (SW-620 colon) [%] | growth (MCF7 breast) [%] | growth (HCT-116 colon) | growth (HCC-2998 colon) | growth (KM12 colon) [%] | growth (MDA-MB-435 melanoma) [%]
1 | Cc1ccc(-c2nc([P+](c3ccccc3)(c3ccccc3)c3ccccc3)c(N3C[C@H]4C[C@H](C3)c3cccc(=O)n3C4)o2)cc1 | 38.5 | 56.2 | 85.6 | 67.3 | 88.2% | 71.3% | 43.6 | 
2 | OCC12CCCC(CO)(COC1)C2O (stereo not drawn) | 101 | 105 | 97.1 | 106 | 100% | 100% | 107 | 
3 | CC(C)=CCC[C@](C)(O)[C@H]1CC[C@]2(C)[C@@H]1CC[C@@H]1[C@@]3(C)C/C(=C/c4ccc(Br)cc4)C(=O)C(C)(C)[C@@H]3CC[C@]12C | 64.3 | 95.4 | 82.2 | 82.2 | 66.5% |  | 94.9 | 
4 | COc1ccc(C2C(C#N)=C(N)Oc3c2sc2c(F)cccc32)cc1 (stereo not drawn) | 23.8 | 37 | 25.1 | 15.4 | 8.94% (active) | 85.2% | 35.5 | 
5 | N=C(N)c1ccc(-c2ccc(-c3cc(F)cc(F)c3)o2)nc1 | 86.3 | 97.4 | 54.2 | 66.9 | 64.2% | 96.5% | 91.5 | 
6 | O=C(/C(=C(\C(=O)c1ccccc1)c1ccccc1)c1ccccc1)c1ccccc1 |  |  | 38.5 | 42.6 | 14.1% | 52% | 17.1 | 73.6
7 | O=S(=O)(NCCNc1cc(-c2cn(-c3ccccc3)nc2-c2cccc(O)c2)ccn1)c1cccc(F)c1 | 11.6 | 48 | 19.1 | 21.4 | 23.2% | -15.6% (active) | 31.1 | 
8 | O=[N+]([O-])c1ccc(N/N=C(\C(=N/Nc2ccc([N+](=O)[O-])cc2[N+](=O)[O-])c2ccccc2)c2ccccc2)c([N+](=O)[O-])c1 |  |  | 72.8 | 96.3 | 65% | 89.6% | 88.5 | 77.8

From PubChem BioAssay (NCI)
